Luc counter: Kinase-Glo luciferase inhibition (counter-screen) | Kinase-Glo luciferase, ATP luminescence, 8 min | Q27757 | Potency, µM (highest dose often 38.3 µM), hits mostly inhibitors | AID 1379 | hit rate 0.28% among 200,000; note: nearly all actives have a fitted effect of over 60% in size
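Recombinant Kinase-Glo luciferase, 10 uM ATP (linear range), luciferin; imidazole pH 7.2 / KCl / MgCl2 / Tween / BSA buffer; 8 min RT; luminescence.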
SMN2 splice enh: increases expression of the SMN2 splice variant; HEK293 SMN2-luciferase splicing reporter, luminescence, 30-36 h; hit rate 2.8% among 210,000; Potency, µM (titrated, usually from 46.1 µM), usual class: activators; AID 1458; note: nearly all actives have a fitted effect of over 55% in size
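qHTS luciferase splicing reporter: luminescence rises when SMN2 exon 7 is included in transfected HEK293 cells. Compound exposure lasted 30-36 h at 37C, with 4.5 mM final sodium butyrate as control, followed by a ONE-Glo read.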
FLuc counter: counter-screen for miR-21 project: firefly luciferase inhibitors or activators. P08659. purified FLuc, Km substrates, luminescence inhibition. Potency, µM (titrated, usually from 57.5 µM), usual class: inhibitors. hit rate 6.9% among 360,000; note: nearly all actives have a fitted effect of over 55% in size
Target sequence (P08659 whole entry, looked up): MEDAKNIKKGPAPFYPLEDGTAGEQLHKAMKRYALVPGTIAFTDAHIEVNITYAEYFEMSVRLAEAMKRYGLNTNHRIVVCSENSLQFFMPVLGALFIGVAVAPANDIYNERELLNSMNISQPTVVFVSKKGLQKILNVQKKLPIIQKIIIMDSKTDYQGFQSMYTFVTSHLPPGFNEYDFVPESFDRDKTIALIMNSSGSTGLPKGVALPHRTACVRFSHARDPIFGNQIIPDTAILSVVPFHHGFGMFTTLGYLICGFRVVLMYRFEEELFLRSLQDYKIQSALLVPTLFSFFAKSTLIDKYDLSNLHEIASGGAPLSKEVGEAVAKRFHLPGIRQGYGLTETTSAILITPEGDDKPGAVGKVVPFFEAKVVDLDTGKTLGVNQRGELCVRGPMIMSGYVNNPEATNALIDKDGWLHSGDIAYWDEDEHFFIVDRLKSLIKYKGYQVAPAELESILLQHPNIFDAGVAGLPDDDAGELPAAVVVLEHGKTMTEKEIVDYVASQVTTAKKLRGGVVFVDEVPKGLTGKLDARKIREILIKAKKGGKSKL
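Purified P. pyralis luciferase, 10 nM final, with Km-level 10 uM D-luciferin and 10 uM ATP in 50 mM Tris acetate pH 7.5, 10 mM Mg acetate, 0.01% Tween-20, 0.05% BSA; 6-point qHTS titration about 60 µM downward; luminescence read.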
NPC1 prom act: activators of NPC1 promoter. Huh7 NPC1 promoter luciferase reporter, 24 h. hit rate 2.4% among 320,000. AID 485313. Potency, µM (top dose mostly 9.22 µM), actives largely listed as activators; note: nearly all actives have a fitted effect of over 60% in size
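Readout is luciferase luminescence, reflecting NPC1 promoter activation in stably transfected Huh7 cells after 24 h compound exposure at 37 °C in reduced-serum medium with 10% FBS.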
ELG1 genotoxic: genotoxicity induction in ELG1-luciferase HEK293T cells; HEK293T ELG1-luciferase reporter, luminescence, 16 h; Potency, µM (highest dose often 46 µM), usual class: activators; hit rate 1.3% among 330,000; note: nearly all actives have a fitted effect of over 60% in size
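Luminescence read-out: rising ELG1-luciferase signal, reflecting elevated ELG1 protein under genetic stress, flags genotoxic compounds. Cells were treated for 16 hr at 37 °C before ONE-Glo detection.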
Rab9 promoter act: activators of Rab9 promoter | hit rate 2.8% among 320,000 | Huh7 Rab9 promoter-luciferase reporter, luminescence, 24 h | Potency, µM (top dose mostly 9.22 µM), usual class: activators; note: nearly all actives have a fitted effect of over 60% in size
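Stable Rab9-luc Huh7, 1500 cells/well, 2 h settle; cmpd in DMSO, 24 h, 37 °C/5% CO2; luciferase reagent 10 min RT; luminescence.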
Hits are given with their value; 0 = inactive; ? = inconclusive; - = no result shown; [ ] = remark or other dose. In the library only some 7.3% were active in any assay of this set; here they are far more common. Calls come from the whole dose curve; as a rule, active = well fitted curve in the direction sought with a large enough effect; inconclusive = small, poorly fitted or top-dose-only effect, or another doubt; inactive = no such curve, though single readings can be large; an effect the other way counts as inactive or inconclusive.

SMILES	Luc counter	SMN2 splice enh	FLuc counter	NPC1 prom act	ELG1 genotoxic	Rab9 promoter act
COc1ccc2nc(C)cc(Nc3ccc(N4CCN(C)CC4)cc3)c2c1	-	-	0	0	0	0
CN(C)C(=O)c1ccc(-c2nc(NCc3cccnc3)c3ccccc3n2)cc1	0	0	-	-	-	-
CC(C)c1ccc(C(=O)NNC(=O)C2CC=CCC2C(=O)O)cc1 (stereo not drawn)	0	?	17µM	0	0	0
COc1cccc(CNc2ccc3c(c2)ncn3C)c1OC	-	0	?	0	0	0
CCc1cccc(CC)c1NC(=O)Cn1nnc2sc3c(c2c1=O)CCCC3	-	0	0	-	-	-
COC(=O)c1ccc(NC(=S)Nc2ccccn2)cc1	0	11.2µM	?	2.82µM	?	1.78µM
O=C(Nc1ccccc1)Nc1sccc1-c1nc2ccccc2s1	-	-	15µM	0	0	0
Cc1cc(C(=O)Nc2cc(C(C)(C)C)on2)c(C)o1	-	-	9.53µM	?	?	2.82µM
Cc1ccc(-c2nnc(N(C)C(=O)c3cccnc3)s2)cc1	0	0	8.49µM	3.16µM	0	3.55µM
CC(c1nccs1)N(C)C(=O)CCc1nnc(-c2ccc(-c3ccccc3)cc2)o1 (stereo not drawn)	-	-	12µM	0	0	0
Cc1cccc(C)c1OCC(=O)Nc1cccc(C(=O)O)c1	0	6.31µM	2.13µM	1.41µM	?	2.51µM
Cn1c(NCc2cccc(Br)c2)nc2ccccc21	0	0	0	0	?	0
COc1cccc(-n2c(=O)c3sc4ccccc4c3n(CC(=O)Nc3ccc(F)cc3F)c2=O)c1	-	0	0	-	-	-
Cc1nc2c(-c3ccc(F)cc3)cnn2c(N)c1-c1ccc(F)cc1	-	-	0.849µM	0.447µM	1.16µM	0.562µM
Oc1c(C=C2N=c3ccccc3=N2)sc(=S)n1-c1ccccc1	0	0	0	0	0	0
CCOC(=O)c1c(C)[nH]c(C)c1S(=O)(=O)N1CCN(c2ccccc2OC)CC1	-	-	0	-	-	-
CC(=O)Nc1nc(-c2ccc3c(c2)CCO3)cs1	0	?	12µM	?	0	?
COCCC(=O)N1CCc2ccc(NC(=O)c3ccc(C(F)(F)F)cc3)cc2C1	-	-	13µM	0	0	0
O=C(Nc1ccc2c(c1)OCO2)c1noc2c1CCCCC2	0	5.6µM	2.1µM	0.56µM	?	0.45µM
COc1cc(C)cc2c(-c3c(O)cc(O)c4c3C[C@H](C)N[C@@H]4C)cc(-c3cc(-c4c(O)cc(O)c5c4C[C@H](C)N[C@@H]5C)c4cc(C)cc(OC)c4c3O)c(O)c12	0[7.66 µM]	0[9.22 µM]	-	-	-	-
CCc1ccc(-c2cc(C(=O)NN3CCOCC3)c3ccccc3n2)cc1	0	0	4.78µM	0	0	0
O=C1CC(/C=C/c2cccnc2)=Nc2ccccc2N1	?	0	0	0	0	0
Cc1ccc(C)c(NC(=O)CCS(=O)(=O)c2cccc3nsnc23)c1	-	0	0	-	-	-
Brc1ccc(-c2csc(N3CCOCC3)n2)cc1	0	-	8.5µM	?	0	4µM
O=C(COc1ccc(Cl)cc1)NCCc1csc(-c2cccc(F)c2)n1	-	-	0	-	-	-
SMILES	Luc counter	SMN2 splice enh	FLuc counter	NPC1 prom act	ELG1 genotoxic	Rab9 promoter act
Cc1ccc(N=Nc2c(C)[nH]n(-c3ccccc3)c2=O)cc1Br	-	-	0	0	0	0
CCCNC(=S)NNC(=O)c1cc(C2CC2)nc2ccccc12	-	-	21.3µM	0	0	0
CC(=O)n1nc(-c2ccc(C)cc2)nc1NCc1ccco1	0	?	0	2.5µM	?	3.5µM
O=S(=O)(Nc1ccc(-c2cn3c(n2)SCC3)cc1)c1cccs1	0	0	0	0	0	0
Cc1cccc(NC(=O)c2cc(NC(=O)C3CCCCC3C(=O)O)ccc2N2CCOCC2)c1 (stereo not drawn)	-	-	21µM	0	0	0
COC1=C/C(=C/c2c(O)c(C#N)c3ccccn23)C=CC1=O	-	-	15µM	0	0	0
O=C(Nc1ccc2nc(-c3cccnc3)[nH]c2c1)C12CC3CC(CC(C3)C1)C2	0	0	11µM	0	0	0
CSc1ncccc1C(=O)OCC(=O)c1cc2ccccc2o1	0	0	21µM	0	0	0
O=C(NCCc1nc2ccccc2n1CCOc1ccc(Cl)cc1)C1CCCCC1	-	0	0	-	-	-
COc1ccc(C(=O)Nc2cccc(OCc3cc(=O)n4c5c(sc4n3)CCCC5)c2)cc1OC	-	0	2.39µM	-	-	-
COc1ccccc1CNC(=O)c1cnc2sc(N3CCCCCC3)nn2c1=O	-	-	0	-	-	-
Brc1cc2c(cc1-c1nc3ccccc3s1)OCO2	-	-	12µM	0	0	0
CC1(C)Oc2ccc(NC(=O)c3ccco3)cc2O1	0	12.6µM	6.01µM	1µM	?	2.51µM
Cc1cc(-c2csc(N)n2)c(C)n1Cc1ccco1	0	?	?	0	0	0
CN(C)c1ccc(-c2nnc(-c3ccccc3F)o2)cc1	-	-	1.2µM	0.35µM	?	0.45µM
Cc1noc(-c2ccc(-c3noc(-c4ccc(C(F)(F)F)cc4)n3)cc2)n1	-	-	0	-	-	-
Cc1cc(C(=O)Nc2sc3c(c2C#N)CCCCC3)cs1	0	11.2µM	0.953µM	?	0.82µM	1.12µM
Cc1ccc(SC[C@H](CC(C)C)N2CCN(C)CCC2=O)cc1	-	-	15.1µM	?	?	3.55µM
CCOC(=O)c1ccccc1NC(=O)C1CCCO1 (stereo not drawn)	-	-	0	0	0	0
CCOC(=O)N1CCc2c(sc3c2c(=O)n(-c2ccc(Cl)cc2)c(=O)n3CC(=O)Nc2ccccc2)C1	-	-	0	-	-	-
Cc1nc(CCNC(=O)c2cc(COc3ccc(F)cc3Cl)on2)sc1C	-	-	21.3µM	0	0	0
CN(C)c1ccc(/C=C/c2nc3ccccc3s2)cc1	11µM	0	0.11µM	0	0	?
Cn1c(=O)c2c(nc(NCc3ccc4c(c3)OCO4)n2C)n(C)c1=O	0	31.6µM	0	0	0	0
COc1ccc(OCC2c3cc(OC)c(OC)cc3CCN2C(=O)c2ccc(F)cc2)cc1 (stereo not drawn)	-	-	0	-	-	-
CN(C)c1ccc(C(=O)/C=C/c2ccc(Br)cc2)cc1	0	0	1.7µM	0	0	0
C[N+]1(C)CCc2cc(O)c(O)cc2[C@H]1Cc1ccc(O)c(O)c1	0[7.66 µM]	0[9.22 µM]	-	-	-	-
O=S(=O)(/N=C(/Nc1nccs1)c1ccc(F)cc1)c1ccccc1	-	-	-	-	0	-
COC(=O)c1ccc(-n2c(C)cc(C(=O)COC(=O)CNS(=O)(=O)c3ccc(C)cc3)c2C)cc1	0	0	0	0	0	0
CC(=O)c1ccc(NC(=O)CSc2ccc(-c3ccc4c(c3)OCO4)nn2)cc1	0	0	?	0	0	?
